Assay results taken from the supplement of paper PMC3545927.
The list shows a part of the results. How many sequences the whole screen found active is unknown.

Molecular target: furin, P09958
Experiment: furin cleavage Z-score vs untreated control; higher = more cleavage, active = 3.5 or more, inactive = 1 or less, 8 variable residues between constant flanks
Procedure, shortened: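 To give the cleavage Z-score, log read counts were set against furin-free reactions, lowess-adjusted and scaled by median absolute deviation. These counts came from PCR adapter-tagged, sequenced DNA released when purified furin cut 8-mer peptides fused to a cDNA oligonucleotide and held on magnetic beads by their N-terminus. Digests were 0.01 ml, 1:10 enzyme:substrate, in 50 mM HEPES pH 7.5 with CaCl2 and NaCl, for 7.5, 15 or 30 min.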

furin, P09958, sequence (P09958 whole entry): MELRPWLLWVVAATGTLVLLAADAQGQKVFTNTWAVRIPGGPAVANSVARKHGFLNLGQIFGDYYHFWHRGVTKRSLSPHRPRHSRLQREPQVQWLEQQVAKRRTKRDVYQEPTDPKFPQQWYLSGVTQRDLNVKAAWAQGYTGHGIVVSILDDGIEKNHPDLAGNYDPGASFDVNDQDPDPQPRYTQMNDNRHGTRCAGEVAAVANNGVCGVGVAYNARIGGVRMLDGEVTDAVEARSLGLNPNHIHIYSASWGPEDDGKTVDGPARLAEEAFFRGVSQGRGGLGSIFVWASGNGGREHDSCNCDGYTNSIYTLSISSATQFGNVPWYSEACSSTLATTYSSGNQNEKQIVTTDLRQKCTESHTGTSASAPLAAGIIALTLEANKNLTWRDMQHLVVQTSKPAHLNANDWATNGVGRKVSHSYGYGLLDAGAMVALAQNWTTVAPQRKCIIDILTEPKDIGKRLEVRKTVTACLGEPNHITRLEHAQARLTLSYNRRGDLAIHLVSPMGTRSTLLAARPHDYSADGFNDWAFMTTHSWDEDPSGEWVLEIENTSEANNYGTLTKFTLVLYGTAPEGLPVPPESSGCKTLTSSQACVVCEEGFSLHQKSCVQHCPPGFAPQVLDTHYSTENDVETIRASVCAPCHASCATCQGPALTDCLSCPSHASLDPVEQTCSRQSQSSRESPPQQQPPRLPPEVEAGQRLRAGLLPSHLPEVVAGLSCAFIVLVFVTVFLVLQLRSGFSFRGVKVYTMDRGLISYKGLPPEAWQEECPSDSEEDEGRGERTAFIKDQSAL

| Sequence | furin cleavage Z-score (7.5 min) | furin cleavage Z-score (15 min) | furin cleavage Z-score (30 min) |
| --- | --- | --- | --- |
| CADAEVVTSTAGNASASA [HC2283] | -0.438 (inactive) | 0.612 (inactive) | 0.657 (inactive) |
| CAGNPAIASLAGNASASA [HC1052] | -0.886 (inactive) | -0.0897 (inactive) | -0.877 (inactive) |
| CARPYCWHYPAGNASASA [HC402] | -0.0981 (inactive) | -0.342 (inactive) | -1.07 (inactive) |
| CAMEECSQILAGNASASA [HC1744] | 0.778 (inactive) | 0.663 (inactive) | 0.94 (inactive) |
| CALCTTPCSGAGNASASA [HC1945] | 0.463 (inactive) | -0.673 (inactive) | -0.438 (inactive) |
| CARNRRAFGDAGNASASA [FS-2732] | 6.61 (active) | 9.22 (active) | 8.81 (active) |
| CARNRRRVCKAGNASASA [FS-2162] | -0.833 (inactive) | -0.214 (inactive) | 0.898 (inactive) |
| CARNRRHIEKAGNASASA [FS-2283] | 6.22 (active) | 6.56 (active) | 6.5 (active) |
| CARNRRVTRRAGNASASA [FS-2163] | 10.8 (active) | 11.8 (active) | 10.4 (active) |
| CARNSRFRCRAGNASASA [FS-3013] | 0.23 (inactive) | 0.474 (inactive) | 0.565 (inactive) |
| CAKGKWVPGAAGNASASA [HC550] | 0.591 (inactive) | -0.0194 (inactive) | 1.21 |
| CAEVVKSTWVAGNASASA [HC131] | -2.1 (inactive) | -0.614 (inactive) | -0.545 (inactive) |
| CAEVVTGTWVAGNASASA [HC142] | -0.000356 (inactive) | -0.439 (inactive) | 1.54 |
| CAVVMCSMSYAGNASASA [HC2026] | -0.445 (inactive) | 0.764 (inactive) | 0.688 (inactive) |
| CAAKRRTKRDAGNASASA [FS-1509] | 13.3 (active) | 12.3 (active) | 8.72 (active) |
| CAVKKRTKRDAGNASASA [FS-1579] | 13.7 (active) | 14.1 (active) | 11.3 (active) |
| CAVVNTTKRDAGNASASA [FS-967] | 0.253 (inactive) | 1.14 | 0.849 (inactive) |
| CAMEMEECSQAGNASASA [HC1786] | 0.949 (inactive) | -0.743 (inactive) | 0.205 (inactive) |
| CAQGERSRRLAGNASASA [FS-282] | 0.753 (inactive) | 4.38 (active) | 1.23 |
| CALRGRSRRLAGNASASA [FS-135] | 3.28 | 5.92 (active) | 6.35 (active) |
| CAWPTRRRRLAGNASASA [FS-109] | 8.56 (active) | 10.6 (active) | 9.39 (active) |
| CACRARRRRLAGNASASA [FS-16] | 9.49 (active) | 9.51 (active) | 8.36 (active) |
| CAQDVRCRRLAGNASASA [FS-478] | 1.46 | 1.58 | 0.0369 (inactive) |

| Sequence | furin cleavage Z-score (7.5 min) | furin cleavage Z-score (15 min) | furin cleavage Z-score (30 min) |
| --- | --- | --- | --- |
| CAMEECSQRLAGNASASA [HC1753] | 0.426 (inactive) | -0.514 (inactive) | 1.09 |
| CAIYQCCDLDAGNASASA [HC1490] | -1.27 (inactive) | -0.493 (inactive) | -0.515 (inactive) |
| CAPCTINYTIAGNASASA [HC470] | -0.109 (inactive) | -0.36 (inactive) | -0.753 (inactive) |
| CAEFEVPCHRAGNASASA [HC2447] | 1.12 | 0.425 (inactive) | 0.814 (inactive) |
| CALRQRRRRLAGNASASA [FS-1233] | 7.25 (active) | 8.53 (active) | 7.51 (active) |
| CAEPARRRRLAGNASASA [FS-1193] | 3.5 (active) | 3.06 | 4.29 (active) |
| CAGRGRRRRLAGNASASA [FS-1204] | 0.638 (inactive) | 1.19 | 1.19 |
| CASTVCSAHLAGNASASA [HC2510] | 0.637 (inactive) | 0.629 (inactive) | 0.755 (inactive) |
| CATCNRRKKEAGNASASA [FS-1492] | 0.181 (inactive) | 1.51 | 1.86 |
| CASRVRTGRSAGNASASA [FS-1417] | 9.44 (active) | 9.57 (active) | 7.69 (active) |
| CAALNRTGRSAGNASASA [FS-748] | 9.18 (active) | 11.6 (active) | 9.72 (active) |
| CAMLAEQFKQAGNASASA [HC1022] | 1.62 | -0.39 (inactive) | 0.514 (inactive) |
| CAALNRRKKQAGNASASA [FS-747] | 3.62 (active) | 5.46 (active) | 3.99 (active) |
| CAELSRTGRSAGNASASA [FS-22] | 3.94 (active) | 5.44 (active) | 5.19 (active) |
| CASCSSNVSVAGNASASA [HC1553] | 1.25 | -0.606 (inactive) | 0.334 (inactive) |
| CAVVCCSDSYAGNASASA [HC2051] | -1.19 (inactive) | 0.168 (inactive) | -0.153 (inactive) |
| CAEVPCHRGSAGNASASA [HC2396] | 0.0196 (inactive) | 1.61 | 1.87 |
| CAGSCRRARSAGNASASA [FS-1333] | 8.24 (active) | 6.66 (active) | 7.27 (active) |
| CAYGRRRRRSAGNASASA [FS-519] | 9.52 (active) | 10.7 (active) | 8.36 (active) |
| CAQDARRARSAGNASASA [FS-845] | 6 (active) | 7.49 (active) | 7.26 (active) |
| CAGRRLARGSAGNASASA [HC1254] | 3.43 | 4.7 (active) | 6.13 (active) |
| CAPYILKRGSAGNASASA [NG2] | 1.17 | 0.28 (inactive) | 0.586 (inactive) |
| CAYGLRDARSAGNASASA [FS-900] | -0.0484 (inactive) | -0.398 (inactive) | -0.0248 (inactive) |
